Assay results as given in PubChem BioAssay (NCATS).
Values joined by “and” are separate entries in the source; they are usually repeats but may differ in a detail not shown here. Equal entries are not always repeated. Inconclusive results are not listed. Entries that show only a call come without a potency. Active and inactive are the calls of the source. Calls come from the whole dose curve; as a rule, active = well fitted curve in the direction sought with a large enough effect; inconclusive = small, poorly fitted or top-dose-only effect, or another doubt; inactive = no such curve, though single readings can be large; an effect the other way counts as inactive or inconclusive.

Legend:
[1] = qHTS for Inhibitors of the Aldehyde Dehydrogenase Family (ALDH1A2, ALDH1A3, ALDH2, ALDH3A1) (AID 2061307); note: test system not described further here; potency is the fitted concentration of half-maximal effect; nearly all actives have a fitted effect of over 50% in size
[2] = molecular target: Aldehyde dehydrogenase 1A1 (Homo sapiens) (UniProt P00352); assay: qHTS for Inhibitors of the Aldehyde Dehydrogenase Family (ALDH1A1) Confirmatory screens (AID 2061316); note: potency is the fitted concentration of half-maximal effect; nearly all actives have a fitted effect of over 65% in size
[3] = molecular target: Aldehyde dehydrogenase, mitochondrial (Homo sapiens) (UniProt P05091); assay: qHTS for Inhibitors of the Aldehyde Dehydrogenase Family (ALDH2) Primary screen (AID 2061308); note: nearly all actives have a fitted effect of over 55% in size; note: potency is the fitted concentration of half-maximal effect
[4] = molecular target: Retinaldehyde dehydrogenase 3 (Homo sapiens) (UniProt P47895); assay: qHTS for Inhibitors of the Aldehyde Dehydrogenase Family (ALDH1A3) Confirmatory screens (AID 2061311); note: nearly all actives have a fitted effect of over 60% in size; note: potency is the fitted concentration of half-maximal effect
[5] = molecular target: Retinal dehydrogenase 2 (Homo sapiens) (UniProt O94788); assay: qHTS for Inhibitors of the Aldehyde Dehydrogenase Family (ALDH1A2) Confirmation screens (AID 2061314); note: potency is the fitted concentration of half-maximal effect; nearly all actives have a fitted effect of over 65% in size
[6] = molecular target: Retinaldehyde dehydrogenase 3 (Homo sapiens) (UniProt P47895); assay: qHTS for Inhibitors of the Aldehyde Dehydrogenase Family (ALDH1A3) Primary screen (AID 2061315)

CCOCCCNC(=O)Nc1cc(C(=O)NCc2ccc(C(C)C)cc2)ccc1N1CCCC1
Potency [1]: 0.726 µM (active)
Potency [2]: 2.89 µM (active)

Cc1ccc(-c2ccc(=O)n(CC(=O)NCCc3ccccc3)n2)cc1
Potency [3]: inactive
Potency [4]: 0.447 µM (active)
Potency [5]: 11.2 µM (active)
Potency [6]: inactive

C=C1/C(=C/C=C2\CCC[C@]3(C)[C@@H]([C@H](C)/C=C/[C@H](O)C4CC4)CC[C@@H]23)C[C@@H](O)C[C@@H]1O
Potency [3]: inactive

COc1ccc(C(=O)N(Cc2ccccc2)Cc2ccco2)c(O)c1
Potency [3]: inactive
Potency [4]: 14.2 µM (active)
Potency [5]: 25.2 µM (active)
Potency [6]: inactive

Cc1ccc(Nc2c(F)cccc2Cl)c(CC(=O)O)c1
Potency [3]: inactive

COc1ccc(OC)c(N2C(=O)C(Cl)=C(N3CCCCC3)C2=O)c1
Potency [3]: inactive

CC(C)(C)OC(=O)N1CCN(c2ccc(NCc3ccc4c(c3)OCO4)cc2)CC1
Potency [3]: inactive

CO[C@H]1c2cc(C(C)C)c(O)c(O)c2[C@@]23CCCC(C)(C)C2[C@@H]1OC3=O (stereo not given in full)
Potency [3]: inactive
Potency [4]: 6.97 µM (active)
Potency [5]: 6.97 µM (active)

O=C(O)c1ccc(-c2noc(-c3ccc(C(F)(F)F)cc3)n2)cc1
Potency [3]: inactive

c1cc2c3c(cccc3c1)NC(c1ccc3c(c1)OCO3)N2
Potency [3]: inactive

Oc1ccc(COCc2ccc(F)cc2)c2cccnc12
Potency [3]: inactive
Potency [4]: 10.1 µM (active)

c1csc(CNc2ccc(N3CCCCC3)cc2)c1
Potency [3]: inactive
Potency [4]: 20.1 µM (active)

C/C(=C\c1ccc2c(c1)OCO2)C1Nc2cccc3cccc(c23)N1
Potency [3]: inactive
Potency [4]: 2.83 µM (active)

Oc1ccc(/C=C/c2ccccc2)c2cccnc12
Potency [3]: inactive
Potency [4]: 14.2 µM (active)

O=C1c2ccccc2C(=O)N1c1cccc2cccnc12
Potency [3]: inactive

COc1ccc(C(=O)NC(c2ccco2)c2cc(Cl)c3cccnc3c2O)cc1 (stereo not given)
Potency [3]: inactive

CNC(=O)c1ccccc1Nc1cc(Nc2ccc(N3CCOCC3)cc2OC)ncc1C(F)(F)F
Potency [3]: inactive
Potency [4]: 3.57 µM (active)

CCC(=O)NC(c1cc(Cl)c2ccccc2c1O)C1CC1 (stereo not given)
Potency [3]: inactive

CC(=O)NC(c1cc(Cl)c2ccccc2c1O)C(C)C (stereo not given)
Potency [3]: inactive
Potency [4]: 8.96 µM (active)
Potency [5]: 20.1 µM (active)

CCC(=O)NC(c1cc(Cl)c2ccccc2c1O)C(C)C (stereo not given)
Potency [3]: inactive
Potency [4]: 12.7 µM (active)
Potency [5]: 28.3 µM (active)

COc1cccc(Nc2ccc(N3CCN(C(C)=O)CC3)cc2)c1OC
Potency [3]: inactive

CC(=O)c1ccc(N2CCN(S(=O)(=O)c3ccc4c(c3)C(Cl)(Cl)C(=O)N4)CC2)cc1
Potency [3]: inactive
Potency [4]: 2.82 µM (active) and 1.12 µM (active)
Potency [5]: 6.34 µM (active)

Cc1ccc(S(=O)(=O)Nc2cnccc2C(=O)Nc2ccc(N3CCOCC3)cc2)cc1
Potency [3]: inactive
Potency [4]: 4 µM (active)
Potency [5]: 6.34 µM (active)

CC(=O)NC(c1cc(Cl)c2ccccc2c1O)C1CC1 (stereo not given)
Potency [3]: inactive

Cc1ccc2nc3sc(C(=O)NCCc4cccnc4)cc3cc2c1
Potency [3]: inactive
Potency [4]: 12.7 µM (active)

O=C1c2ccccc2C(=O)c2cc(S(=O)(=O)Nc3cccc4cccnc34)ccc21
Potency [3]: inactive
Potency [4]: 15.9 µM (active)

NC(=O)C1CCN(c2ncc(-c3ccc4c(c3)OCCCO4)s2)CC1
Potency [3]: inactive
Potency [4]: inactive
Potency [5]: 3.57 µM (active)
Potency [6]: inactive

COc1ccccc1-c1nc(-c2cccc(C(=O)O)c2)no1
Potency [3]: inactive

O=[N+]([O-])c1ccccc1S(=O)(=O)Nc1cccc2cccnc12
Potency [3]: inactive
Potency [4]: 12.7 µM (active)
Potency [5]: 0.712 µM (active)

COc1cncc(NC(=O)c2cccs2)c1
Potency [3]: inactive
Potency [4]: 11.3 µM (active)

O=C(Nc1ccccc1C(=O)O)c1ccccc1
Potency [3]: inactive

Oc1cc(Nc2ccc(N3CCCCC3)cc2)cc2cccnc12
Potency [3]: inactive

CC(=O)c1ccc(N2CCN(S(=O)(=O)c3cc4c(cc3Cl)NC(=O)C4)CC2)cc1
Potency [3]: inactive
Potency [4]: 3.55 µM (active)

O=C1CCc2cc(S(=O)(=O)Nc3ccccc3-c3ccccc3)ccc2N1
Potency [3]: inactive

COc1ccc(CNc2ccc(N3CCN(C(C)=O)CC3)cc2)cc1OC
Potency [3]: inactive
Potency [4]: 12.7 µM (active)
Potency [5]: 12.7 µM (active)

COc1ccc(C2Nc3cccc4cccc(c34)N2)cc1
Potency [3]: inactive

Cc1ccc(-c2cc(C(=O)Nc3ccccn3)c3ccccc3n2)cc1C
Potency [3]: inactive

CC(C)N1CCc2c(sc(NC(=O)c3ccccc3)c2-c2nc3ccccc3s2)C1
Potency [3]: 22.4 µM (active)
Potency [4]: inactive

CC(C)c1ccccc1-c1nccc(NCc2ccc(-c3cccnc3)cc2)n1
Potency [3]: inactive

Cc1ccc(C)c(SC2=NS(=O)(=O)c3cc(C(=O)NCc4ccccc4)ccc32)c1
Potency [3]: inactive

C=C1C(=O)OC2/C=C(\CO)CC/C=C(\C=O)C(O)C(OC(=O)C(C)CC)C12 (stereo not given)
Potency [3]: inactive
